Assay results as given in PubChem BioAssay (NCI).
The panel holds about 83,000 compounds, 20% with a hit somewhere; the sample as a whole holds those more often.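 Method: cells in 96-well plates; compound added at one concentration; 48 h incubation; percent growth measured; values under 10 scored active.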 Values without a mark were called inactive. Activity calls are given as the source filed them.

Columns and labels:
Assay in all cases: NCI-60 one-dose screen, 48 h (100 = growth as untreated, 0 = no growth, -100 = all killed)
SK-MEL-2 melanoma = settings: 10 µM unless noted
EKVX NSCLC = settings: 10 µM unless noted
SN12C renal = settings: 10 µM unless noted
UO-31 renal = settings: 10 µM unless noted
TK-10 renal = settings: 10 µM unless noted
ACHN renal = settings: 10 µM unless noted
A498 renal = settings: 10 µM unless noted
CCRF-CEM leukemia = settings: 10 µM unless noted
MOLT-4 leukemia = settings: 10 µM unless noted
CAKI-1 renal = settings: 10 µM

Structure (SMILES)	growth (SK-MEL-2 melanoma)	growth (EKVX NSCLC)	growth (SN12C renal)	growth (UO-31 renal)	growth (TK-10 renal)	growth (ACHN renal)	growth (A498 renal)	growth (CCRF-CEM leukemia)	growth (MOLT-4 leukemia)	growth (CAKI-1 renal)
CC(=O)NC(C)(C)C(=O)N1CCC[C@H]1C(=O)NC(C)(C)C(=O)N[C@@H](C)C(=O)NC(C)(C)C(=O)N[C@@H](C)C(=O)N[C@@H](CCC(N)=O)C(=O)NC(C)(C)C(=O)N[C@H](C(=O)NC(C)(C)C(=O)NCC(=O)N[C@@H](CC(C)C)C(=O)NC(C)(C)C(=O)N1CCC[C@H]1C(=O)N[C@H](C(=O)NC(C)(C)C(=O)NC(C)(C)C(=O)N[C@@H](CCC(N)=O)C(=O)N[C@@H](CCC(N)=O)C(=O)N[C@H](CO)Cc1ccccc1)C(C)C)C(C)C	91.2% [4.25 µM]	76.7% [4.25 µM]	32.2% [4.25 µM]	95.8% [4.25 µM]	87.1% [4.25 µM]	110% [4.25 µM]	81.9% [4.25 µM]	62.8% [4.25 µM]	75.3% [4.25 µM]	–
CC(c1ccccc1)N1C(=O)/C(=C/c2csc(C#N)n2)SC1=S (configuration not stated)	96.2%	98.5%	93.3%	64.8%	119%	87%	–	10.5%	36.5%	84.9%
CCN1C(=O)N(CC)C2SC(N/N=C/c3ccc(OC)cc3)=NC21 (configuration not stated)	61.4%	41.8%	24.3%	43.5%	72.8%	31.3%	–	13.1%	10.1%	48.7%
CN(C)c1ncc(/C=C2\SC(=S)N(Cc3ccccc3Cl)C2=O)s1	86%	81.7%	68.7%	47.7%	96.7%	76.2%	–	77.3%	82%	79.1%
O=C(Nc1ccccc1)Nc1nc2ccc([N+](=O)[O-])cc2s1	-10.8% (active)	8.64% (active)	2.88% (active)	8.95% (active)	5.92% (active)	3.7% (active)	–	14.7%	11.6%	3.46% (active)
COc1cc(O)c2c(c1)[C@H]1O[C@@H]1C[C@H](O)[C@H](O)C(=O)/C=C\C[C@H](C)OC2=O	20.1%	51.8%	53.5%	20.4%	48.6%	45.4%	58.9%	22.2%	33.6%	–
c1ccc(-c2c(-c3ccccc3)[n+](Cc3ccc4ccccc4c3)c(-c3ccccc3)n2Cc2ccc3ccccc3c2)cc1	-67.7% (active)	-90.1% (active)	-91.7% (active)	-95.2% (active)	-81.1% (active)	-95.5% (active)	–	-21.6% (active)	-54.1% (active)	-93.4% (active)
CN(C)CCn1c2ccc(N)cc2c2nc3ccccc3nc21	54.6%	40.6%	25.6%	23%	60.2%	13.9%	–	–	8.1% (active)	28.6%
CN(c1ccc(Br)cc1)S(=O)(=O)c1ccc(-c2cnc(C3CC3)o2)cc1	69.5%	43.1%	30.2%	44.4%	87.6%	38.9%	–	18%	23.5%	36.9%
COc1ccc(Cn2cc3c(c2-c2ccccc2)CCCc2cnoc2-3)cc1	80.2%	69.2%	79.8%	57.1%	91.8%	58.9%	–	61.3%	61.7%	46.1%
CC[C@@](C)(NC(=O)C(C)(C)NC(=O)[C@@H](NC(=O)[C@@H]1CCCN1C(=O)C(C)(C)NC(=O)[C@H](CC(C)C)NC(=O)CNC(=O)C(C)(C)NC(=O)[C@@H](NC(=O)C(C)(C)NC(=O)[C@H](CCC(N)=O)NC(=O)[C@H](C)NC(=O)C(C)(C)NC(=O)[C@H](C)NC(=O)C(C)(C)NC(=O)[C@H](C)NC(=O)C(C)(C)NC(C)=O)C(C)C)C(C)C)C(=O)N[C@@H](CCC(N)=O)C(=O)N[C@@H](CCC(N)=O)C(=O)N[C@H](CO)CC1CCCCC1	-21.9% [5 µM] (active)	65.6% [5 µM]	9.8% [5 µM] (active)	91.1% [5 µM]	88.3% [5 µM]	107% [5 µM]	39.7% [5 µM]	27.4% [5 µM]	21% [5 µM]	–
COC[C@@]1(C)CC[C@]2(C)CC[C@]3(C)C(=CC[C@@H]4[C@@]5(C)CCCNC(C)(C)[C@@H]5CC[C@]43C)C2C1 (some centres not stated)	78.1%	76.9%	51.6%	90.4%	110%	87.1%	–	47.7%	34.1%	71.7%
